The source of these data is PubChem BioAssay (NCI).

What all share (assay): NCI-60 one-dose screen, 48 h (100 = growth as untreated, 0 = no growth, -100 = all killed)
Test [1] has as its system SR leukemia. The conditions noted are these: 10 µM unless noted.
Test [2] deals with OVCAR-8 ovarian.
Test [3] concerns OVCAR-5 ovarian.
Test [4] concerns OVCAR-4 ovarian.
Test [5] deals with SK-OV-3 ovarian.
In test [6] the test system is IGROV1 ovarian.
Test [7] deals with OVCAR-3 ovarian.
The test system of test [8] is HS 578T breast.
The subject of test [9] is NCI/ADR-RES ovarian.
In test [10] the test system is T-47D breast.
The subject of test [11] is BT-549 breast.
For test [12], the system named is MDA-MB-435 melanoma.
Test [13] has as its system SW-620 colon.
Test [14] concerns HCC-2998 colon.
The test system of test [15] is KM12 colon.
Test [16] concerns MCF7 breast.
Test [17] has as its system HCT-116 colon.
The test system of test [18] is RPMI-8226 leukemia. The conditions noted are these: 10 µM unless noted.

Where “and” joins values, the source holds several entries; their conditions need not be identical. Identical values can stand only once. This is part of a sample that, as a whole, favours compounds with a hit. Of some 83,000 tested, about 20% had one in any assay.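 Single-concentration screen, 48 h exposure, 96-well plates. Endpoint: percent growth. Below 10 = active.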 Values without a mark were called inactive. Calls of active or inactive are those of the source.

Take `CS/C(=C\c1ccc(C(=O)c2ccc(C)cc2)n1C)S(C)=O` (stereo not drawn): the growth is 30.9% [100 µM] in test [1]; 91% in [2] (10 µM); 82.3% in test [2] (100 µM); 105% in test [3] (10 µM); 102% in [3] (100 µM); 89% in test [4] (10 µM). For the same compound, the growth in test [4] (100 µM) was 69.2%; in test [5] (10 µM) it was 103%; in [5] (100 µM), 87.6%; in test [6] (10 µM), 93.2%; in test [6] (100 µM), 82.9%; in [7] (10 µM) it was 114%. The growth was 69% in [7] (100 µM); 91.2% in test [8] (10 µM); 90.6% in [8] (100 µM); 76.8% in [9] (10 µM); 52.7% in [9] (100 µM); 79.7% in test [10] (10 µM). Besides, the growth was 47.6% in test [10] (100 µM); 102% in [11] (10 µM); 47.4% in test [11] (100 µM); 50.1% in test [12] (10 µM); 26.9% in [12] (100 µM); 101% in [13] (10 µM). In addition, the growth is 97.4% in test [13] (100 µM); 95.9% in test [14] (10 µM); 87.2% in test [14] (100 µM); 94.3% in test [15] (10 µM); 72.8% in test [15] (100 µM).
Take `O=C(N=C1C(=O)C2(CCCCC2)C2(N=C(c3ccccc3)OC2=O)C12CCCCC2)c1ccccc1` (stereo not drawn): the growth in test [1] is 71.8%; in test [2] (10 µM unless noted), 75.4%; in test [3] (10 µM unless noted) it was 85.8%; in test [4] (10 µM unless noted) it was 73.8%; in test [5] (10 µM unless noted), 99.3%; in test [6] (10 µM unless noted), 75%. The growth is 63.6% in test [7] (10 µM unless noted); 95.9% in test [8] (10 µM unless noted); 76.8% in [9] (10 µM unless noted); 35.7% in test [10] (10 µM unless noted); 86.9% in test [11] (10 µM unless noted); 89.1% in [12] (10 µM unless noted). In addition, the growth in [13] (10 µM unless noted) is 71.5%; in test [16] (10 µM unless noted), 51.3%; in [14] (10 µM unless noted), 59.2%; in test [15] (10 µM unless noted) it was 55.6%.
In the case of `C/C(CC(C)C)=N/NC(N)=S`, the growth was 90.9% in [1]; 69% in test [2] (10 µM unless noted); 114% in [3] (10 µM unless noted); 72.2% in test [4] (10 µM unless noted); 105% in [5] (10 µM unless noted); 97.4% in [6] (10 µM unless noted). The growth is 48.1% in [7] (10 µM unless noted); 96.8% in test [8] (10 µM unless noted); 46.7% in test [9] (10 µM unless noted); 39% in test [10] (10 µM unless noted); 107% in [11] (10 µM unless noted); 104% in test [12] (10 µM unless noted). In addition, the growth in test [13] (10 µM unless noted) was 85.4%; in test [16] (10 µM unless noted), 21.3%; in test [17] (10 µM unless noted), 11.8%; in [14] (10 µM unless noted) it was 101%; in [15] (10 µM unless noted), 101%.
Turning to `O=C(O)C#Cc1ccc(Cl)cc1`, the growth was 100% in test [1]; 97.6% in test [2] (10 µM unless noted); 102% in test [3] (10 µM unless noted); 97.5% in [4] (10 µM unless noted); 92.5% in test [5] (10 µM unless noted); 98.3% in test [6] (10 µM unless noted). For the same compound, the growth is 110% in test [7] (10 µM unless noted); 93.6% in test [8] (10 µM unless noted); 108% in test [9] (10 µM unless noted); 90.7% in test [10] (10 µM unless noted); 99.9% in test [11] (10 µM unless noted); 106% in test [12] (10 µM unless noted). For the same compound, the values for the growth in test [16] (10 µM unless noted), in test [14] (10 µM unless noted) and in test [15] (10 µM unless noted) were 98.8%, 108% and 104%, respectively.
As to `CCOC(=O)CN1CCC(C(=O)OCC)CC1`, the growth was 124% in test [1]; 106% in test [2] (10 µM unless noted); 104% in [3] (10 µM unless noted); 108% in test [4] (10 µM unless noted); 99.1% in test [5] (10 µM unless noted); 122% in test [6] (10 µM unless noted). The growth in test [7] (10 µM unless noted) was 117%; in [8] (10 µM unless noted), 106%; in test [9] (10 µM unless noted) it was 110%; in [10] (10 µM unless noted) it was 102%; in test [11] (10 µM unless noted), 105%; in [12] (10 µM unless noted), 114%. The growth in [13] (10 µM unless noted) was 108%; in test [16] (10 µM unless noted) it was 103%; in test [17] (10 µM unless noted) it was 98.1%; in [14] (10 µM unless noted) it was 103%; in [15] (10 µM unless noted) it was 109%.
Turning to `NCCCCCC(=O)O`, the growth in test [1] is 108% and 79.8% and 111%; in test [2] (10 µM unless noted), 103% [middle of 4 runs]; in test [3] (10 µM unless noted), 98.2% [middle of 4 runs]; in test [4] (10 µM unless noted) it was 116% and 103%; in test [5] (10 µM unless noted), 103% [middle of 4 runs]; in [6] (10 µM unless noted), 116% and 101%. For the same compound, the growth in test [8] (10 µM unless noted) was 110% [middle of 4 runs]; in [9] (10 µM unless noted), 109% [middle of 4 runs]; in test [10] (10 µM unless noted) it was 101% [middle of 4 runs]; in [11] (10 µM unless noted) it was 98.5% and 107% and 112%; in [12] (10 µM unless noted), 105% [middle of 4 runs]; in test [13] (10 µM unless noted), 109% and 98.2% and 107%. The growth in [16] (10 µM unless noted) was 105% [middle of 4 runs]; in test [15] (10 µM unless noted), 114% [middle of 4 runs].
Consider `S=c1nc[nH]c2nc[nH]c12`, for which the growth is 24.9% in [18]; 26.6% in test [2] (10 µM); 24% in test [2] (50 µM); 44.7% in test [3] (10 µM); 31.3% in test [3] (50 µM); 50.2% in test [4] (10 µM). The growth in test [4] (50 µM) is 30.9%; in [5] (10 µM unless noted), 36.2%; in test [6] (10 µM) it was 70.5%; in test [6] (50 µM) it was 32.3%; in test [7] (10 µM) it was 29.6%; in [7] (50 µM) it was 23.3%. Further, the growth is 54.6% in test [8] (10 µM); 43.7% in test [8] (50 µM); 22.8% in test [9] (10 µM); 24.9% in test [9] (50 µM); 18.6% in test [10] (10 µM unless noted); 62% in [11] (10 µM). Further, the growth was 64.4% in test [11] (50 µM); 15.3% in test [12] (10 µM); 13.8% in [12] (50 µM); 10.7% in test [16] (10 µM); 6.35% (active) in [16] (50 µM); 4.16% (active) and -35.5% (active) in [16] (750 µM). Further, the growth is 19.2% in test [17] (10 µM); 28.3% in test [17] (50 µM); 23.2% in test [14] (10 µM); 31% in test [14] (50 µM); 35.4% in test [15] (10 µM); 14.9% in [15] (50 µM).
